Laboratory results reported in PubChem BioAssay (Tox21).
Inconclusive results are not listed. A number with no mark means an inactive call. Active and inactive are the calls of the source. Calls follow the shape of the full dose curve.
% is scaled to controls: 0 for no effect and ±100 for the full control effect.

Test: qHTS assay for small molecule agonists of the antioxidant response element (ARE) signaling pathway - cell viability counter screen (AID 743203); also: nearly all actives have a fitted effect of over 55% in size
Conditions: ARE-bla HepG2 viability, CellTiter-Glo luminescence, 16 h; series mostly up to 73.3 µM; viability change, negative = cytotoxic: at the top concentration
From the text: National Center for Advancing Translational Sciences [NCATS]
NIH Chemical Genomics Center [NCGC]
U.S. Environmental Protection Agency [EPA]
National Institutes of Environmental Health Sciences [NIEHS]
National Toxicology Program [NTP]
U.S. Food and Drug Administration [FDA]
Oxidative stress has been implicated in the pathogenesis of a variety of diseases ranging from cancer to neurodegeneration. The antioxidant response element (ARE) signaling pathway plays an important role in the amelioration of oxidative stress. The CellSensor ARE-bla HepG2 cell line (Invitrogen) can be used for analyzing the Nrf2/antioxidant response signaling pathway. Nrf2 (NF-E2-related factor 2) and Nrf1 are transcription factors that bind to AREs and activate these genes. The CellSensor ARE-bla Hep G2 cell line contains a beta-lactamase reporter gene under control of the Antioxidant Response Element (ARE) stably integrated into HepG2 cells. The activation of the report gene under culture conditions can be detected by fluorescence intensity. This cell line has been used to screen the Tox21 10K compound library to identify agonists that induce oxidative stress. The cytotoxicity of the Tox21 compound library against the ARE-bla cell line was tested in parallel by measuring the cell viability using CellTiter-Glo assay (Promega, Madison, WI) in the same wells.
Tox21 Assay Protocol Summary:
ARE-bla HepG2 cells were dispensed at 2,000 cells/5 ul/well in 1536-well white wall/solid bottom plates using a Multidrop Combi (ThermoFisher Scientific, Waltham, MA) dispenser. After the assay plates were incubated at 37C/5% CO2 for 5 hrs, 23 nL of compounds dissolved in DMSO, positive controls or DMSO only was transferred to the assay plate by a pintool work station (Kalypsys, San Diego, CA). The plates were incubated at 37C/5% CO2 for 16 hrs, followed by addition of 4 ul/well of CellTiter-Glo reagent into the assay plates using a Flying Reagent Dispenser (Aurora Discovery, San Diego, CA). After 30 min incubation at room temperature, the luminescence intensity in the assay plates was measured using a ViewLux (PerkinElmer, Shelton, CT) plate reader.
For O=c1n(Cl)c(=O)n(Cl)c(=O)n1Cl, the outcome was “inactive”.
For Clc1ccc(Cl)cc1, the outcome was “inactive”.
In the case of CC(C)(C)C(O)(CCc1ccc(Cl)cc1)Cn1cncn1 (stereo not given), the “viability change, negative = cytotoxic” value was -13.6%.
With CON(C)C(=O)Nc1ccc(Cl)c(Cl)c1 the outcome was “inactive”.
In the case of O=C1CCCN1, the outcome was “inactive”.
With CCCCOC(=O)c1ccccc1C(=O)OCCCC the outcome was “inactive”.
For CC(NC(C)(C)C)C(=O)c1cccc(Cl)c1 (stereo not given), the outcome was “inactive”.
For CNC(=O)Oc1ccccc1OC(C)C, the outcome was “inactive”.
In the case of C=CCO, the outcome was “inactive”.
With CN(C)CCO the outcome was “inactive”.
In the case of C[C@]12CC[C@H]3[C@@H](CC[C@@]45O[C@@H]4C(O)=C(C#N)C[C@]35C)[C@@H]1CC[C@@H]2O, the outcome was “inactive”.
For Nc1ccc(Oc2ccc(N)cc2)cc1, the outcome was “inactive”.
In the case of CC(C)(Cl)Cl, the outcome was “inactive”.
For CCC12COCN1COC2, the outcome was “inactive”.
For C1CC2OC2CC1C1CO1 (stereo not given), the outcome was “inactive”.
For CC(C)OC(=O)Nc1ccccc1, the outcome was “inactive”.
In the case of O=[N+]([O-])c1ccc(Oc2ccc(Cl)cc2Cl)cc1, the outcome was “inactive”.
In the case of C=C(C)CCl, the outcome was “inactive”.
In the case of COCCl, the outcome was “inactive”.
For CCOP(OCC)OCC, the outcome was “inactive”.
In the case of Clc1cccc(Cl)c1Cl, the outcome was “inactive”.
In the case of CC(C)C#N, the outcome was “inactive”.
With CN(C)N=O the outcome was “inactive”.
For Oc1ccccc1Cl, the outcome was “inactive”.
In the case of CCOP(=S)(OCC)SCCSCC, the outcome was “inactive”.
In the case of CC(C)C1(C)N=C(c2nc3ccccc3cc2C(=O)O)NC1=O (stereo not given), the outcome was “inactive”.
With CCC[N+](=O)[O-] the outcome was “inactive”.
With COP(N)(=O)SC (stereo not given) the outcome was “inactive”.
With CC(C)N1C(=O)c2ccccc2NS1(=O)=O the outcome was “inactive”.
With ClCCBr the outcome was “inactive”.
For O=NN1CCCCCCC1, the outcome was “inactive”.
For CCCN(CCC)N=O, the outcome was “inactive”.
With O=S(=O)(c1ccc(Cl)cc1)c1cc(Cl)c(Cl)cc1Cl the outcome was “inactive”.
With ClCc1cccnc1 the outcome was “inactive”.
With CCCCCCCCCCCC#N the outcome was “inactive”.
In the case of CCC[CH2][Sn]([Cl])([Cl])[Cl], the outcome was “inactive”.
In the case of Cn1cc(-c2ccccc2)c(=O)c(-c2cccc(C(F)(F)F)c2)c1, the outcome was “inactive”.
In the case of Cc1ccc(N)cc1N, the outcome was “inactive”.
For Nc1ccccc1C(=O)O, the outcome was “inactive”.
For c1ccc2c(c1)oc1ccccc12, the outcome was “inactive”.
